# ERG-DNA inh: inhibitors of human ERG Ets domain-DNA interaction; Potency, µM (doses to about 76.9 µM), without a hit: at the top dose FP activity, negative = inhibition, actives largely listed as inhibitors; fluorescence polarization, His-ERG Ets domain / labelled DNA; actives 0.028% (n = 370,000); AID 624246; active means well fitted inhibition curve with a large enough effect in the polarisation, with a control signal flat; inconclusive means small, poorly fitted or top-dose-only effect, or effect the other way, or a change in a side signal; inactive means no such curve, though single readings can be large or run the other way; the % refers to the polarisation;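 further: polarization taken with two DNA probes labelled with fluorescein and Texas red; potency means the concentration at half of the fitted maximal effect; % of control where 0% means no effect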
#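 His-tagged ERG Ets domain (1 uM in the protein solution; 300mM KCl, 50mM Tris-HCl, 1mM EDTA, 1mM DTT, pH 7.5) received compound, then a probe mix of 5 nM fluorescein-DNA and 100nM Texas-615-DNA. Fluorescence polarization was read for both dyes.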
# Giardia killer: kills Giardia lamblia. Giardia lamblia trophozoite viability. activity change, % at 7.66 µM, hits read low. actives 0.15% (n = 340,000). AID 540267; in the data active means activity change below about -80%; inconclusive means between about -30% and that limit;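 further: parasites exposed to compound for two days anaerobically before the ATP read; on the % scale 0 is the no-effect control and ±100 the full control effect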
#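 Anaerobic 48 hrs incubation at 37 deg C of 100 trophozoites/well with test compounds; ATPLite 1-Step luminescence, 15-30 min RT, reports cellular ATP as viability.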
# Integrin act MD: activators of alpha7 integrin expression for muscular dystrophy; alpha7betagal myoblasts, beta-gal FDG fluorescence, 48 h; Potency, µM (top dose mostly 38.3 µM), inactives show at the top dose activation, actives largely listed as activators; actives 0.064% (n = 350,000);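 further: potency means the concentration at half of the fitted maximal effect; 100% = response of the positive control SU9516; nearly all actives have a fitted effect of over 60% in size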
#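 Alpha7betagal+/- myoblasts (passage 13) were plated 16-24 hr, then exposed to compounds (1:260 dilution of DMSO stock) for 48 hours at 37C. After MPER lysis, β-galactosidase reporter activity was read as FDG fluorescence (ex 480/em 540) after 30 minutes.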
# RORg inh: inhibitors of mouse ROR gamma transcriptional activity. P51450. Drosophila S2 Gal4-RORgamma UAS-luciferase reporter, 20 h. Potency, µM (top dose mostly 53.6 µM), for inactives: at the top dose activity change, negative = inhibition, actives largely listed as inhibitors. actives 5.4% (n = 310,000). AID 2551; further: potency means the concentration at half of the fitted maximal effect; on the % scale 0 is the no-effect control and ±100 the full control effect; nearly all actives have a fitted effect of over 60% in size
# Target sequence (P51450 whole entry, looked up, the tested form may be a part): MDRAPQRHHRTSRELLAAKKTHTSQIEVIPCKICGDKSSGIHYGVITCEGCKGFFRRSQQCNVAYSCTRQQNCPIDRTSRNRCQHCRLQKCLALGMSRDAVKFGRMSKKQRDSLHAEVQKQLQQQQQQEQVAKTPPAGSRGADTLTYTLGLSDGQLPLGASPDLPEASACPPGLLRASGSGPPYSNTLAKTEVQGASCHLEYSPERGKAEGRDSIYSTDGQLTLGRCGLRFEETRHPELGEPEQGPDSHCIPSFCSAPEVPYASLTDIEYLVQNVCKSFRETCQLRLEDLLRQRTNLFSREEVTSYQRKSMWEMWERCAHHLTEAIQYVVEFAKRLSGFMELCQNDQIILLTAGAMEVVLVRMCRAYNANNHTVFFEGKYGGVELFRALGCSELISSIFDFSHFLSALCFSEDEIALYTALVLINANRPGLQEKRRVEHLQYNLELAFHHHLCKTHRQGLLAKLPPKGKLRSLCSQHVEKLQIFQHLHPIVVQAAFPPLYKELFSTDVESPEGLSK
#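 Stably transfected Drosophila Schneider cells are the test system, with ROR gamma fused to Gal4 and luciferase under UAS control; luminescence is read after 20 hr of 700 uM copper sulfate induction at ambient temperature.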
# Gal4-VP16 FLuc: inhibits Gal4-VP16 luciferase reporter, ROR gamma counter-screen; actives 3.5% (n = 310,000); AID 2546; Potency, µM (series often up to 53.6 µM), for the others: at the highest dose activity, negative = inhibition, most hits filed as inhibitors; Drosophila S2 Gal4-VP16 UAS-luciferase, luminescence, 20 h;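 further: Gal4-VP16 expression switched on by copper sulfate through the metallothionein promoter; potency means the concentration at half of the fitted maximal effect; on the % scale 0 is the no-effect control and ±100 the full control effect; nearly all actives have a fitted effect of over 50% in size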
# Numbers without * were called inactive; ? = inconclusive; nt = not tested or not shown; [ ] = remark or other dose. Shown is part of a subset that was picked to be rich in hits. Unless noted, the call rests on the fitted dose curve; in most records, active means well fitted curve in the direction sought with a large enough effect; inconclusive means small, poorly fitted or top-dose-only effect, or another doubt; inactive means no such curve, though single readings can be large; an effect the other way counts as inactive or inconclusive.
SMILES,ERG-DNA inh,Giardia killer,Integrin act MD,RORg inh,Gal4-VP16 FLuc
O/N=C(\c1ccccn1)C1CC1c1ccccc1 (centres undefined),2.9%,2.9,15.1%,12.6µM*,-13.1%
Cc1c(C)c(C)c(C(=O)C2CCN(c3ccc([N+](=O)[O-])cn3)CC2)c(C)c1C,-0.3%,-14.4,48.8%,-5.0%,-9.2%
COc1cc(NC(=S)NCc2cccnc2)cc(OC)c1,4.0%,-12.3,-21.7%,?,-7.2%
CS(=O)(=O)N1CCCC(C(=O)c2cccc(Cl)c2)C1 (centres undefined),3.7%,-14.5,0.0%,-24.4%,-20.5%
CCC(Oc1ccccc1)C(=O)Nc1nc2ccccc2[nH]1 (centres undefined),-0.1%,-12.2,2.9%,10µM*,?
Cc1c(C(=O)N/N=C/c2ccc(Cl)cc2)[nH]c2ccc(Cl)cc12,8.5%,-13.5,-64.7%,11.2µM*,11.2µM*
CC1=NN(c2ccccc2C(=O)O)C(=O)C1N=Nc1ccccc1 (centres undefined),-10.5%,-1.7,36.6%,25.6%,-8.8%
COc1ccc(C2NN=C(c3ccc(C)cc3)S2)cc1 (centres undefined),5.4%,3.2,-11.3%,?,7.08µM*
CCC(C)C(=O)O[C@H]1C[C@@H](C)C=C2C=C[C@H](C)[C@H](CC[C@@H]3C[C@@H](O)CC(=O)O3)C21 (some centres undefined),nt,nt,nt,15.7%,-16.1%
COc1ccc(-n2c(=S)[nH]c3cc(C(=O)Nc4ccc(C)c(F)c4)ccc3c2=O)c(OC)c1,-0.7%,-7.2,-6.6%,5.01µM*,12.6µM*
Cc1cccc(C)c1Nc1nn2c(=O)c3cc4c(cc3nc2s1)OCO4,-0.8%,nt,nt,nt,nt
Cc1ccc(S(=O)(=O)ON2C(=O)c3ccccc3C2=O)c(C)c1,1.3%,1.0,9.4%,20µM*,?
Cc1c(C(=O)Nc2nccs2)sc2nc(-c3cccs3)cc(C(F)(F)F)c12,-7.9%,-6.4,-18.8%[7.66 µM],0.794µM*,3.16µM*
CCCCNC(=S)NNC(=O)c1c(C)nc2ccccn12,1.5%,-13.7,-560.3%,12.6µM*,-10.5%
COc1cc2c(cc1OC)CN(C(=S)Nc1ccc(C)cc1C)CC2,-3.8%,42.0,-6.8%,10µM*,20µM*
S=C1NCN(Cc2ccco2)CN1c1cccc2ccccc12,3.3%,-5.6,-23.5%,5.01µM*,?
C=CCNC(=S)Nc1c(C(=O)OC)[nH]c2cc(OC)ccc12,-4.5%,-6.5,?,2.82µM*,?
CCOc1ccc2c(c1)C(N(CCN1CCOCC1)C(=S)Nc1ccccc1OC)CC(C)(C)O2 (centres undefined),-8.6%,-11.0,30.0%,15.8µM*,?
CCN(CC)CCNC(=O)C(Oc1ccccc1)Oc1ccccc1,-6.5%,16.2,-2.1%,-5.9%,-3.5%
Cc1onc(-c2ccccc2)c1C(=O)N/N=C/C=C/c1ccccc1,-7.9%,1.0,2.3%,2.24µM*,3.16µM*
CCN(CC)C(=O)c1ccc2c(=O)n(CCOC)c(=S)[nH]c2c1,-11.3%,2.5,-2.1%,-11.2%,-10.2%
Cc1nc2ccc(S(=O)(=O)CCC(=O)Nc3ccc(Cl)cc3)cc2s1,5.4%,nt,nt,nt,nt
COc1ccc(C(=O)NC(=S)N(C)C2CCCCC2)cc1Br,17.6%,-21.7,-5.7%,0.708µM*,0.708µM*
O=C(NC(=S)NC(CO)Cc1ccccc1)c1ccc(F)cc1 (centres undefined),9.3%,-1.0,8.3%,11.2µM*,?
O=C(N/N=C/c1cc([N+](=O)[O-])cc([N+](=O)[O-])c1O)/C(=C\c1cccs1)NC(=O)c1ccccc1,-0.5%,3.9,32.4%,11.2µM*,?
SMILES,ERG-DNA inh,Giardia killer,Integrin act MD,RORg inh,Gal4-VP16 FLuc
N#CC1=C(N)N(c2cccc(Cl)c2)C2=C(C(=O)CCC2)C1c1cc(CN2CCOCC2)cs1 (centres undefined),-0.8%,nt,nt,nt,nt
O=C1NC(NS(=O)(=O)c2ccccc2)(C(F)(F)F)C(=O)N1CCc1ccccc1 (centres undefined),4.1%,16.7,3.3%,15.2%,-0.5%
CC(=C\c1ccccc1)/C=C1/SC(=S)N(CCCC(=O)O)C1=O,8.0%,6.7,?,?,0.631µM*
C=CCN1CN(Cc2ccco2)CNC1=S,2.3%,9.6,20.7%,12.6µM*,?
O=C(CCCc1ccccc1)c1ccc2c(c1)OCCO2,-6.0%,?,-3.7%,1.12µM*,2.24µM*
CC1CCCCN1S(=O)(=O)c1ccc2c(c1)oc(=O)n2CC(=O)Nc1ccc(Cl)cc1 (centres undefined),5.2%,nt,nt,nt,nt
CC(C)c1ccc(S(=O)(=O)c2cnc(SCC(=O)Nc3cccc(C(F)(F)F)c3)nc2N)cc1,3.4%,nt,nt,nt,nt
CC(C)c1ncc([N+](=O)[O-])n1C,nt,nt,nt,-10.8%,2.2%
Cc1ccc(-c2nn(-c3ccccc3)c3[nH]c(=O)c(CNCCN(C)C)cc23)cc1,nt,nt,nt,3.98µM*,7.94µM*
CC(=O)N1CC23C=CC(CC2CC12CCCCCC2)O3 (centres undefined),-6.0%,-2.1,-11.9%,25.5%,4.9%
COC(=O)[C@H](CC(C)C)NC(=O)c1ccc(NC[C@@H](N)CS)cc1-c1cccc2ccccc12,nt,nt,nt,-8.1%,-25.9%
COc1ccc(-c2n[nH]c(=S)n2-c2ccccc2C)cc1,5.5%,-1.1,27.3%,5.62µM*,6.31µM*
CC(C)Cn1c(=O)c2ccccc2n2c(CCC(=O)Nc3ccc(F)c(F)c3)nnc12,3.3%,nt,nt,nt,nt
O=C(Cc1cccc(NC(=O)C2CCCN(C(=O)C3CCCCC3)C2)c1)Nc1cccc(C(=O)N2CCOCC2)c1 (centres undefined),2.3%,9.3,-40.3%,nt,nt
C(=N\Nc1nc2ccccc2[nH]1)/c1ccccc1,-20.1%,28.1,35.8%,10µM*,?
CC(/C=N/n1c(-c2ccccn2)n[nH]c1=S)=C\c1ccccc1,-8.0%,4.9,12.7%,3.55µM*,-9.0%
CC(C)C(=O)N(Nc1nc2ccccc2s1)C(=O)C(C)C,-7.3%,-7.5,30.8%,3.3%,-15.2%
COc1cc(Cn2c(=O)c3c(OC)c(C)cnc3n(C)c2=O)cc(OC)c1,6.0%,-13.9,-36.2%,-0.7%,-0.3%
CCOc1ccc(C2C(C#N)=C(N)SC(N)=C2C#N)c(OCC)c1,6.9%,-4.0,13.1%,12.6µM*,?
C/C(=N\NC(=S)NCc1ccccc1)c1ccccc1F,6.4%,7.9,0.0%,1.26µM*,-8.8%
Cc1ccc(-c2c[n+]3c(n2-c2ccccc2)CCC3)cc1,-9.4%,2.2,-26.5%,?,?
Nc1ccc2oc(-c3cccc4ccccc34)nc2c1,3.9%,-8.7,-3.8%,0.1%,-9.9%
COc1ccc(CCNC(=O)Cn2c(=O)c3cccn3c3ccc(F)cc32)c(OC)c1,-4.3%,nt,nt,nt,nt
CCOC(=O)NN1C(=O)c2ccccc2NC1c1cccs1 (centres undefined),35.5µM*,?,-17.4%,12.4%,1.6%
